From PubChem BioAssay come the findings set out here.

Activity calls are given as the source filed them. Unless noted, how the calls were made is not given here.

Assay [1] concerns XIP peptide (Xip251-270) binding. The assay is described as follows: XIP fragment 251-270 binding compounds – biochemical, small-molecule microarray, fluorescence 635/667 nm, 0.1 µg/mL protein, primary screen (AID 1182). As to conditions: fluorescent protein binding, 635 nm, higher = more signal, called active from +8 up or from −8 down.
Assay [2] deals with XIP peptide (Xip251-270). Kind of assay: compounds binding XIP fragment 251-270 – biochemical, small-molecule microarray, fluorescence 635/667 nm, 0.5 µg/mL protein, primary screen (AID 1183). As to conditions: fluorescence 635 nm, higher = more signal.
Assay [3] is described as follows: blood-stage malaria parasite viability loss – strain 3D7, DAPI fluorescence, 100 nL, primary screen (AID 1184).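 Further: parasites grown inside human red blood cells in medium with human serum.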 As to conditions: P. falciparum 3D7 growth, 3 d, higher = more signal.
The target in assay [4] is Homeobox protein Hox-A13 (Mus musculus) (UniProt Q62424). The assay is described as follows: disruptors of Hoxa13 oligonucleotide interaction – biochemical, fluorescence polarization, labeled oligonucleotide, primary screen (AID 1185). As to conditions: Hoxa13:DNA binding, 15 min, higher = more signal, called active from +8 up or from −8 down. On the technique in general: Polarisation of emitted light reports the rotation of a fluorescent probe.

Assay [5] is described as follows: blockers of DNA damage checkpoint Chk1 activation – imaging, HeLa, hydroxyurea, phospho-Chk1 antibody, percent positive cells, primary screen (AID 1186). As to conditions: hydroxyurea-induced phospho-Chk1 immunofluorescence imaging, higher = more signal.
Assay [6] in a line: blockers of DNA damage checkpoint Chk1 activation – imaging, HeLa, hydroxyurea, phospho-Chk1 nuclear intensity, primary screen (AID 1187). As to conditions: hydroxyurea-induced phospho-Chk1 immunofluorescence imaging, higher = more signal.

Sequence of Homeobox protein Hox-A13 (Mus musculus) (Q62424 whole entry, looked up): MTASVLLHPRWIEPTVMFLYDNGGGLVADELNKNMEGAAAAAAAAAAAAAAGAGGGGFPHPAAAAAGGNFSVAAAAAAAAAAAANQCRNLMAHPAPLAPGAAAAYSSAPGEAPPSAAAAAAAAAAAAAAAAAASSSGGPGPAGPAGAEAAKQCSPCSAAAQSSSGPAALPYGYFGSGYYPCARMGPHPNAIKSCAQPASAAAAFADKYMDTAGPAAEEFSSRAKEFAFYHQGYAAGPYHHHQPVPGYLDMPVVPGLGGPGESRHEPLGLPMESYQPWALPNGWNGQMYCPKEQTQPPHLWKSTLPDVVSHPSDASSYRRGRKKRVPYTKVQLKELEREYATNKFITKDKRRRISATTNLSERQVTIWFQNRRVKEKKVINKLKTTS

For `O=C1N(Cc2ccccc2)c2ccccc2[C@@H]2OC(c3ccc(OCCCO)cc3)=N[C@]12Cc1ccccc1`, the composite z-score in assay [1] is 0.0973 (inactive); in assay [2], 0.862. Moreover, the z-score in assay [3] was -2.45; in assay [4], -2.22 (inactive); in assay [5] it was -0.389 (inactive); in assay [6] it was -0.321 (inactive).

Regarding `C=C(C(=O)CC[C@@H](OC(C)=O)c1ccc(CO)o1)C(C)C`, the composite z-score in assay [1] is 0.164 (inactive); in assay [2], 0.656. The z-score in assay [3] is -0.14; in assay [4], -4.08 (inactive); in assay [5], 0.257 (inactive); in assay [6], 0.636 (inactive).

`COCCOC(=O)N1C(=O)[C@@]2(c3cc(C#CCCO)ccc31)[C@H](C(=O)Nc1nc3ccccc3s1)[C@H]1C(=O)O[C@H](c3ccccc3)[C@H](c3ccccc3)N1[C@@H]2c1ccccc1OCCO`: the composite z-score is 0.0261 (inactive) in assay [1] and 0.73 in assay [2]. The z-score in assay [3] is -1.68; in assay [4] it was 2.62 (inactive); in assay [5], 0.225 (inactive); in assay [6] it was 0.416 (inactive).

Regarding `NC(=O)NCC#Cc1ccc2c(c1)[C@]1(C(=O)N2)[C@H](C(=O)O)[C@H]2C(=O)O[C@H](c3ccccc3)[C@H](c3ccccc3)N2[C@@H]1c1ccc(OCCO)cc1`, the composite z-score in assay [1] is -0.316 (inactive); in assay [2], 0.419. Also, the z-score is -0.46 in assay [3], -6.34 (inactive) in assay [4], 0.242 (inactive) in assay [5] and 0.615 (inactive) in assay [6].

Consider `CN1C(=O)C2C=CC(C(O)c3cccc4ccccc34)N(N3CCCCC3)C2C1=O` (stereo not given), for which the composite z-score in assay [1] is 0.356 (inactive); in assay [2] it was 0.749. Besides, the z-score in assay [3] is 0.83; in assay [4], -4.64 (inactive); in assay [5], 0.906 (inactive); in assay [6] it was 0.271 (inactive).

For the compound `CC(C)C(=C=CC[C@H](O)c1cccc(OCCO)c1)C[C@H](O)c1cc(Cl)cc(Cl)c1O`, the composite z-score in assay [1] is -0.41 (inactive); in assay [2], 0.594. Moreover, the z-score in assay [3] is -0.487; in assay [4], -4.22 (inactive); in assay [5] it was -0.568 (inactive); in assay [6], 0.228 (inactive).

On to `[N-]=[N+]=Nc1ccccc1[C@H]1OC(c2ccc(OCCCO)cc2)=N[C@@]1(CCS(=O)(=O)c1ccccc1)C(=O)NCCN1CCOCC1`, for which the composite z-score in assay [1] was 0.345 (inactive); in assay [2], 0.868. In addition, the z-score was -2.52 in assay [3], -5.15 (inactive) in assay [4], 0.392 (inactive) in assay [5] and 0.812 (inactive) in assay [6].

In the case of `CC(CO)N1C(=O)[C@@H]2[C@H]3C(=O)OCC=C[C@H]3OC23C=CCN(CCN2CCOCC2)C(=O)[C@@H]13` (stereo not given in full), the composite z-score in assay [1] is -0.0198 (inactive); in assay [2] it was 0.154. Besides, the z-score in assay [3] is 0.177; in assay [4], -5.37 (inactive); in assay [5] it was -0.259 (inactive); in assay [6], -0.252 (inactive).

For `COC1OC[C@]2(C)[C@H]3C4=C(CN2C(=O)OC(C)(C)C)[C@H](C)C(CO)C(CO)C4CC[C@@H]13` (stereo not given in full), the composite z-score in assay [1] was 1.48 (inactive); in assay [2] it was 0.745. The z-score is -0.892 in assay [3], -4.97 (inactive) in assay [4], 0.495 (inactive) in assay [5] and -0.0531 (inactive) in assay [6].

As to `CCCC[C@@H]1C[C@H]1[C@@H](NC(=O)c1cccs1)c1ccc(C(F)(F)F)cc1`, the values for the composite z-score in assay [1] and in assay [2] were -0.011 (inactive) and -0.289, respectively. For the same compound, the z-score is -0.41 in assay [3], -0.891 (inactive) in assay [4], 0.984 (inactive) in assay [5] and 0.516 (inactive) in assay [6].

As to `COCCCNC(=O)[C@]1(CCS(=O)(=O)c2ccccc2)N=C(c2ccc(OCCCO)cc2)O[C@@H]1c1ccccc1CN=[N+]=[N-]`, the composite z-score in assay [1] is 1.51 (inactive); in assay [2] it was 0.814. Further, the z-score was -2.3 in assay [3], -3.61 (inactive) in assay [4], -0.684 (inactive) in assay [5] and -0.618 (inactive) in assay [6].

With `CC(=O)NCCCC[C@@H]1NC(=O)[C@@H]2C[C@H](C(=O)NCCCC[N+](C)(C)C)[C@H](c3ccc(O)cc3)N2C1=O`, the composite z-score was 2.41 (inactive) in assay [1] and 0.842 in assay [2]. Moreover, the z-score in assay [3] was -0.859; in assay [4] it was 0.749 (inactive); in assay [5] it was -0.508 (inactive); in assay [6], -0.589 (inactive).

As to `NC(=O)NCC#Cc1ccc2c(c1)[C@]1(C(=O)N2)[C@H](C(=O)NC[C@H](O)c2ccccc2)[C@H]2C(=O)O[C@H](c3ccccc3)[C@H](c3ccccc3)N2[C@@H]1c1ccc(OCCO)cc1`, the composite z-score in assay [1] was 0.869 (inactive); in assay [2], 0.528. In addition, the z-score in assay [3] was -0.0803; in assay [4], -2.75 (inactive); in assay [5], 0.179 (inactive); in assay [6] it was 0.446 (inactive).

Take `C=CCN1Cc2ccccc2[C@H]2OC(c3ccc(OCCCO)cc3)=N[C@@]2(CC=C)C1=O`: the composite z-score was 0.808 (inactive) in assay [1] and 0.746 in assay [2]. For the same compound, the z-score was -2.15 in assay [3], -3.06 (inactive) in assay [4], -0.39 (inactive) in assay [5] and -0.0236 (inactive) in assay [6].

In the case of `CC1CC/C=C\[C@H]2OC34C=CCN(C(C)C)C(=O)[C@H]3N(CCCCCCO)C(=O)[C@@H]4C2C(=O)O1` (stereo not given in full), the figures for the composite z-score in assay [1] and in assay [2] were 0.565 (inactive) and 0.27, respectively. Besides, the z-score in assay [3] was -0.565; in assay [4], -3.74 (inactive); in assay [5], -0.108 (inactive); in assay [6], 0.631 (inactive).
